Test results published in PubChem BioAssay (NCATS).
Inconclusive results are not listed. The source made the active and inactive calls. Calls follow the shape of the full dose curve.

test: qHTS for inhibitors of Rabies Virus screened against the NCATS CANVASS Library (AID 1347402); conditions: Rabies virus infection cell assay; series mostly up to 45.9 µM; activity change, negative = inhibition: at the top concentration; also: 0% is about no effect

SMILES	activity change, negative = inhibition	outcome
COc1cc(/C=C2/C(=O)N(c3ccc(O)cc3C(=O)O)[C@H](c3ccc(O)c(OC)c3)C2C(=O)Nc2ccc(O)cc2C(=O)O)ccc1O (stereo not given in full)	-23.1% (inactive)	–
CN1CCc2cc3c(c4c2C1(C)C(=O)c1cc(O)ccc1-4)OCO3 (stereo not given)	-17.4% (inactive)	–
CN1C(=O)C(=O)N2C(=C[C@]3(c4c[nH]c5ccccc45)c4ccccc4N[C@H]23)C1=O	-6.33% (inactive)	–
O=C1CC(c2ccc(O)cc2)Oc2cc(O)ccc21 (stereo not given)	-20.4% (inactive)	–
O[C@H]1c2ccccc2-c2c3c(cc4c2[C@@H]1NCC4)OCO3	-20.4% (inactive)	–
C/C(=C\[C@@H](C)CC/C=C/CC/C=C/C(=O)O)[C@@H](O)[C@H](C)C(=O)CCCC1CC(=O)NC(=O)C1	-3.87% (inactive)	–
C=C[C@]1(C)CC[C@@H]([C@H](C)C(=O)/C=C/C(C)(C)O)O1	-10.2% (inactive)	–
COc1cc(O)c2c3c(c(O)cc(C)c13)C(=O)OC2	-1.84% (inactive)	–
C[C@@H]1C(=O)[C@]23CC[C@H]1C[C@]21O[C@H]2C(C)(C)C=CC(=O)[C@]23COC1=O	-15.3% (inactive)	–
C=C(NC(=O)c1csc(-c2nc3c(cc2O)-c2nc(cs2)C(=O)NC(C(C)O)C(=O)N/C(=C(\C)O)c2nc(cs2)C(=O)NC2c4nc(cs4)C(=O)NC(COC(=O)c4c5c6c(cccc6n4O)COC(=O)[C@@H](OC4C[C@](C)(O)[C@H](N(C)C)[C@H](C)O4)C2OC5)c2nc-3cs2)n1)C(N)=O (stereo not given in full)	38.6% (inactive)	–
CC1C(=O)C23CCC1C[C@@]21O[C@H]2C(C)(C)C=CC(=O)[C@@]23COC1=O (stereo not given in full)	-2.78% (inactive)	–
COC1C(O)C(OC(N)=O)C(Oc2ccc3c(O)c(NC(=O)c4ccc(O)c(CC=C(C)C)c4)c(=O)oc3c2C)OC1(C)C (stereo not given)	5.89% (inactive)	–
C=C1CCC2C(C)(C(=O)O)CCC(CC/C(C)=C/C(=O)NC(CCC(N)=O)C(=O)O)[C@@]2(C)C1 (stereo not given in full)	3.72% (inactive)	–
CC12C[C@]3(O)O[C@@H](O1)[C@]1(COC(=O)c4ccccc4)[C@@H]3CC21OC1OC(CO)C(O)C(O)C1O (stereo not given in full)	-4.13% (inactive)	–
C=C1C[C@]23C=CC(=O)[C@@](C)(CCCC(C)C(=O)N[C@@H](CO)C(=O)O)[C@@H]2C[C@@H]1CC3 (stereo not given in full)	0.299% (inactive)	–
CN1CC[C@@]23c4ccccc4N[C@@H]1[C@@]21CCN(C)[C@@H]3Nc2ccccc21	1.81% (inactive)	–
Oc1ccc(/C=C2/c3cc(O)cc(O)c3C(c3ccc(O)cc3)[C@H]2c2cc(O)cc(O)c2)cc1 (stereo not given in full)	-8.29% (inactive)	–
CC1C(=O)C23CCC1C[C@]21O[C@@H]2C(C)(C)C=CC(=O)[C@@]23COC1=O (stereo not given in full)	-6.78% (inactive)	–
C[C@H](CCC(O)C(C)(O)CO)[C@@]1(O)CC[C@@]2(C)C3=C(CC[C@@]21C)[C@@]1(C)CCC(OC(=O)CCC(=O)O)C(C)(C)[C@@H]1CC3 (stereo not given in full)	-25.6% (inactive)	–
C[C@@H](O)[C@H]1OC(=O)C=C2[C@]3(C)[C@H]4[C@H](OC(=O)[C@@]4(C)[C@@H](O)[C@H]4O[C@H]43)[C@H]3O[C@@]231	6.7% (inactive)	–
C=C(C)CC[C@H](Cc1c(O)cc(O)c2c1O[C@H](c1ccc(O)cc1O)CC2=O)C(=C)C	-32.2% (inactive)	–
C/C=C(/CO)C(=O)O[C@@H]1[C@H](O)[C@@H](C(=O)OC)O[C@@H]2C[C@H]3OC(n4cnc5c(N)ncnc54)[C@H](OC)[C@H]3O[C@@]12O (stereo not given in full)	26% (inactive)	–
CO[C@@H]1[C@H](O)[C@@H](C)O[C@@H](OC[C@H]2/C=C/C=C/C(=O)C(C)C[C@H](C)C(O[C@@H]3O[C@H](C)CC4(OC(=O)O[C@@H]4C)C3O)[C@@H](C)/C=C/C(=O)OC2C)[C@@H]1OC (stereo not given in full)	-9.7% (inactive)	–
C/C1=C\CC(=O)/C=C/C=C\c2csc(n2)[C@@H](C)NC(=O)C[C@@](S)([C@@H](C)C(=O)O)CC1	9.14% (inactive)	–
C=C(C)[C@@H]1CC[C@]2(C)CC[C@]3(C)[C@H](CC[C@@H]4[C@@]5(C)CC[C@H](O)C(C)(C)[C@@H]5CC[C@]43C)[C@@H]12	–	inactive
CC[C@@H](c1cc(OC)c(OC)cc1OC)[C@H](C)[C@@H](/C(C)=C/c1cc(OC)c(OC)cc1OC)c1cc(OC)c(OC)cc1OC	–	inactive
O=C(O)[C@@]12CO[C@@]3(O)C4CCN(CC[C@H]31)[C@H]4c1c2[nH]c2ccccc12	-8.87% (inactive)	–
COc1ccc(-c2oc3cc(OC)cc(OC)c3c(=O)c2O)cc1	-23.3% (inactive)	–
C/C(=C\[C@H](C)C(=O)CCCC1CC(=O)NC(=O)C1)C(O)[C@@H](C)[C@H](O)C/C=C/CC/C=C/C(=O)O (stereo not given in full)	21.1% (inactive)	–
C[C@@H]1O[C@@H](O[C@@H]2[C@@H](O)[C@H](O[C@@H]3[C@@H](O)[C@@H](O)C(O[C@H]4[C@H](OC(=O)[C@]56CCC(C)(C)C[C@H]5C5=CCC7[C@@]8(C)C[C@H](O)[C@H](O[C@@H]9C[C@H](CO)[C@@H](O)[C@H](O)[C@H]9O)[C@@](C)(CO)C8[C@H](O)C[C@@]7(C)[C@]5(C)CC6)OC[C@H](O)[C@@H]4O)O[C@H]3C)OC[C@H]2O)[C@H](O)[C@H](O)[C@H]1O (stereo not given in full)	1.36% [at 27.4 µM] (inactive)	–
